“And” between values parts separate entries of the source, which are not always exact repeats. Equal values may be shown once. Among all 5,500 compounds or so, about 2,000 (36%) were called active. Another 18% or so got no clear call; they are omitted. Rule as the data show it: active = normalized growth mostly below about 0.91 (no sharp cut-off); inconclusive = no clear call, values can overlap the other calls; inactive = mostly above about 0.92. The list shows a part of the results.
Experiment: chemical genetic growth profiling, strain panel (AID 1159580);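 also: tested at 20 µM; growth read once vehicle control cultures reached saturation at 30 °C; 1 = growth at the plate median or of vehicle wells; lower values mean less growth of the strain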
Conditions: S. cerevisiae deletion strains, growth OD

Measured: normalized growth

C=C[C@H]1CN2CC[C@H]1C[C@@H]2[C@@H](OC(=O)OCC)c1ccnc2ccc(OC)cc12
inactive: locus YAL013W, strain DEP1, stronger effect = lower value 1 | locus YAL021C, strain ccr4, stronger effect = lower value 0.93 | locus YAL026C, strain drs2, stronger effect = lower value 1.01 | locus YAL030W, strain snc1, stronger effect = lower value 0.989 | locus YBL061C, strain skt5, stronger effect = lower value 0.995 | locus YBR009C, strain hhf1, stronger effect = lower value 0.978 | locus YBR021W, strain FUR4, stronger effect = lower value 0.992 | locus YBR023C, strain chs3, stronger effect = lower value 0.997 | locus YBR171W, strain sec66, stronger effect = lower value 0.995 | locus YBR229C, strain ROT2, stronger effect = lower value 1 | locus YBR231C, strain swc5, stronger effect = lower value 1 | locus YBR279W, strain paf1, stronger effect = lower value 0.997 | locus YCL011C, strain gbp2, stronger effect = lower value 0.969 | locus YCL016C, strain dcc1, stronger effect = lower value 0.955 | locus YCL029C, strain bik1, stronger effect = lower value 1.02 | locus YCL061C, strain MRC1, stronger effect = lower value 0.979 | locus YCL069W, strain vba3, stronger effect = lower value 0.998 | locus YCR088W, strain abp1, stronger effect = lower value 0.999 | locus YDL005C, strain med2, stronger effect = lower value 0.978 | locus YDL035C, strain GPR1, stronger effect = lower value 0.981 | locus YDL040C, strain nat1, stronger effect = lower value 0.994 | locus YDL074C, strain BRE1, stronger effect = lower value 1.03 | locus YDL101C, strain DUN1, stronger effect = lower value 1.02 | locus YDL134C, strain PPH21, stronger effect = lower value 0.991 | locus YDL185W, strain tfp1, stronger effect = lower value 1.02 | locus YDL192W, strain arf1, stronger effect = lower value 1.01 | locus YDR001C, strain nth1, stronger effect = lower value 0.985 | locus YDR069C, strain doa4, stronger effect = lower value 0.979 | locus YDR101C, strain arx1, stronger effect = lower value 1 | locus YDR137W, strain rgp1, stronger effect = lower value 1.01 | locus YDR150W, strain NUM1, stronger effect = lower value 1.01 | locus YDR159W, strain sac3, stronger effect = lower value 1.03 | locus YDR162C, strain NBP2, stronger effect = lower value 1.02 | locus YDR195W, strain ref2 0.956 | locus YDR297W, strain sur2, stronger effect = lower value 1.01 | locus YDR318W, strain mcm21, stronger effect = lower value 1.01 | locus YDR334W, strain swr1, stronger effect = lower value 0.995 | locus YDR335W, strain msn5, stronger effect = lower value 0.983 | locus YDR388W, stronger effect = lower value 1.02 | locus YDR392W, strain spt3, stronger effect = lower value 0.879 | locus YDR502C, strain sam2, stronger effect = lower value 1.01 | locus YEL003W, strain gim4, stronger effect = lower value 0.999 | locus YEL037C, strain rad23, stronger effect = lower value 0.983 | locus YEL061C, strain CIN8 (second series), stronger effect = lower value 0.994 | locus YEL061C, strain CIN8, stronger effect = lower value 1.01 | locus YER015W, strain faa2, stronger effect = lower value 0.989 | locus YER016W, strain bim1, stronger effect = lower value 0.995 | locus YER110C, stronger effect = lower value 1.03 | locus YER111C, strain swi4, stronger effect = lower value 0.991 | locus YER155C, strain BEM2 (second series), stronger effect = lower value 1.01 | locus YER155C, strain BEM2, stronger effect = lower value 1 | locus YER167W, strain BCK2, stronger effect = lower value 0.997 | locus YFR010W, strain ubp6, stronger effect = lower value 1 | locus YGL078C, strain dbp3, stronger effect = lower value 1.01 | locus YGL086W, strain mad1, stronger effect = lower value 1.01 | locus YGL167C, strain pmr1, stronger effect = lower value 0.962 | locus YGL173C, strain kem1, stronger effect = lower value 1.01 | locus YGL227W, strain vid30, stronger effect = lower value 0.994 | locus YGL240W, strain doc1, stronger effect = lower value 1.01 | locus YGL248W, strain PDE1, stronger effect = lower value 1.03 | locus YGL253W, strain hxk2, stronger effect = lower value 1.04 | locus YGR135W, strain pre9, stronger effect = lower value 1.02 | locus YGR229C, strain SMI1, stronger effect = lower value 1.01 | locus YGR252W, strain gcn5, stronger effect = lower value 0.984 | locus YHR013C, strain ard1, stronger effect = lower value 0.951 | locus YHR027C, strain rpn1, stronger effect = lower value 0.983 | locus YHR030C, strain SLT2, stronger effect = lower value 1.01 and 1.08 | locus YHR079C, strain IRE1 (second series), stronger effect = lower value 1.03 | locus YHR079C, strain IRE1, stronger effect = lower value 1.03 | locus YHR094C, strain hxt1, stronger effect = lower value 1.02 | locus YHR129C, strain ARP1, stronger effect = lower value 1.01 | locus YHR142W, strain chs7, stronger effect = lower value 0.973 | locus YHR200W, strain rpn10, stronger effect = lower value 1.02 | locus YIL066C, strain RNR3, stronger effect = lower value 1.01 | locus YIL073C, strain SPO22, stronger effect = lower value 1.04 | locus YIL125W, strain kgd1, stronger effect = lower value 1.02 | locus YIR030C, strain dcg1, stronger effect = lower value 1.02 | locus YJL092W, strain hpr5, stronger effect = lower value 0.992 | locus YJL095W, strain BCK1 (second series), stronger effect = lower value 0.986 | locus YJL095W, strain BCK1, stronger effect = lower value 1.04 and 1.02 | locus YJL115W, strain asf1, stronger effect = lower value 0.966 | locus YJL129C, strain trk1, stronger effect = lower value 1.02 | locus YJL134W, strain LCB3, stronger effect = lower value 1.01 | locus YJL154C, strain vps35, stronger effect = lower value 0.986 | locus YJL164C, strain tpk1, stronger effect = lower value 0.966 | locus YJL166W, strain qcr8, stronger effect = lower value 1 | locus YJL168C, strain set2, stronger effect = lower value 1.03 | locus YJL187C, strain SWE1 (second series), stronger effect = lower value 1.03 | locus YJR043C, strain POL32, stronger effect = lower value 0.996 | locus YJR066W, strain TOR1, stronger effect = lower value 1 | locus YKL009W, strain mrt4, stronger effect = lower value 1.04 | locus YKL068W, stronger effect = lower value 1.02 | locus YKL085W, strain MDH1 (second series), stronger effect = lower value 1.01 | locus YKL085W, strain MDH1, stronger effect = lower value 1.01 | locus YKL160W, strain elf1, stronger effect = lower value 0.96 | locus YKL190W, strain CNB1, stronger effect = lower value 1.01 | locus YKR001C, strain vps1, stronger effect = lower value 1.01 | locus YKR026C, strain gcn3, stronger effect = lower value 0.998 | locus YKR091W, strain srl3, stronger effect = lower value 0.991 | locus YLL001W, strain dnm1, stronger effect = lower value 0.942 | locus YLL026W, stronger effect = lower value 0.985 | locus YLL041C, strain sdh2, stronger effect = lower value 0.976 | locus YLR027C, strain aat2, stronger effect = lower value 1.01 | locus YLR039C, strain RIC1, stronger effect = lower value 1.01 | locus YLR058C, strain SHM2, stronger effect = lower value 1.01 | locus YLR102C, strain apc9, stronger effect = lower value 1.02 | locus YLR113W, strain HOG1, stronger effect = lower value 1.01 | locus YLR221C, strain rsa3, stronger effect = lower value 1.04 | locus YLR258W, strain gsy2, stronger effect = lower value 0.973 | locus YLR262C, strain YPT6 (second series), stronger effect = lower value 1 | locus YLR262C, strain YPT6, stronger effect = lower value 1.05 | locus YLR268W, strain sec22, stronger effect = lower value 1.02 | locus YLR320W, strain mms22, stronger effect = lower value 1.07 | locus YLR330W, strain CHS5, stronger effect = lower value 1.01 | locus YLR342W, strain FKS1 (second series), stronger effect = lower value 0.998 | locus YLR342W, strain FKS1, stronger effect = lower value 0.995 | locus YLR357W, strain rsc2, stronger effect = lower value 0.962 | locus YLR370C, strain arc18, stronger effect = lower value 0.99 | locus YLR371W, strain rom2, stronger effect = lower value 1.02 | locus YLR384C, strain iki3, stronger effect = lower value 0.997 | locus YLR418C, strain cdc73, stronger effect = lower value 1.02 | locus YML016C, strain PPZ1, stronger effect = lower value 1.01 | locus YML032C, strain rad52, stronger effect = lower value 1.02 | locus YML120C, strain ndi1, stronger effect = lower value 0.973 | locus YML124C, strain tub3, stronger effect = lower value 1.02 | locus YMR058W, strain fet3, stronger effect = lower value 0.989 | locus YMR078C, strain ctf18, stronger effect = lower value 1.02 | locus YMR125W, strain sto1, stronger effect = lower value 0.963 | locus YMR129W, stronger effect = lower value 0.997 | locus YMR205C, strain PFK2, stronger effect = lower value 0.951 | locus YMR223W, strain ubp8, stronger effect = lower value 1.01 | locus YMR231W, strain pep5, stronger effect = lower value 1 | locus YMR263W, strain SAP30, stronger effect = lower value 1.03 | locus YMR307W, strain GAS1, stronger effect = lower value 0.905 | locus YNL067W, strain RPL9B, stronger effect = lower value 1.05 | locus YNL071W, strain lat1, stronger effect = lower value 0.997 | locus YNL183C, strain NPR1, stronger effect = lower value 0.986 | locus YNL209W, strain ssb2, stronger effect = lower value 0.983 | locus YNL233W, strain BNI4, stronger effect = lower value 1.03 | locus YNL248C, strain rpa49, stronger effect = lower value 1.02 | locus YNL250W, strain rad50, stronger effect = lower value 1.01 | locus YNL271C, strain bni1, stronger effect = lower value 1.04 | locus YNL298W, strain CLA4, stronger effect = lower value 1.03 | locus YNL307C, strain MCK1, stronger effect = lower value 1.02 | locus YNL322C, strain KRE1 (second series), stronger effect = lower value 0.988 | locus YNR049C, strain mso1, stronger effect = lower value 0.989 | locus YNR052C, strain pop2, stronger effect = lower value 1.02 | locus YOL006C, strain TOP1, stronger effect = lower value 1.14 | locus YOL012C, strain htz1 1.23 | locus YOL147C, strain pex11, stronger effect = lower value 1.02 | locus YOR001W, strain rrp6, stronger effect = lower value 1.01 | locus YOR061W, strain CKA2, stronger effect = lower value 1.02 | locus YOR069W, strain VPS5, stronger effect = lower value 1.01 | locus YOR070C, strain gyp1, stronger effect = lower value 1.03 | locus YOR080W, strain dia2, stronger effect = lower value 0.988 | locus YOR083W, strain WHI5, stronger effect = lower value 0.963 | locus YOR106W, strain vam3, stronger effect = lower value 0.934 | locus YOR136W, strain idh2, stronger effect = lower value 1.02 | locus YOR144C, strain elg1, stronger effect = lower value 1.02 | locus YOR184W, strain ser1, stronger effect = lower value 1.02 | locus YOR231W, strain MKK1, stronger effect = lower value 1.03 | locus YOR265W, strain rbl2, stronger effect = lower value 0.996 | locus YOR270C, strain vph1, stronger effect = lower value 1.07 | locus YOR290C, strain snf2, stronger effect = lower value 0.94 | locus YOR316C, strain cot1, stronger effect = lower value 1.02 | locus YPL051W, strain arl3, stronger effect = lower value 0.983 | locus YPL078C, strain atp4, stronger effect = lower value 0.946 | locus YPL106C, strain sse1, stronger effect = lower value 0.934 | locus YPL240C, strain hsp82, stronger effect = lower value 0.998 | locus YPL256C, strain CLN2, stronger effect = lower value 1.09 | locus YPR119W, strain clb2, stronger effect = lower value 1.01 | locus YPR141C, strain kar3, stronger effect = lower value 1.01 | locus YPR163C, strain tif3, stronger effect = lower value 1.03 | locus YPR167C, strain met16, stronger effect = lower value 1.02 | strain wtn01, stronger effect = lower value 1.04

From PubChem BioAssay AID1159580 (chemical genetic matrix, 2015)
